# This is one part of a sample in which the strongest signals are shown more often than they occur.
# Tests used:
# Test in all cases: glycan array binding signal (z-score within array); higher = stronger binding
# Details in all cases: glycan notation: IUPAC condensed, linker removed
# [1] = target: GlcNAc(a1-4)Gal(b1-4)GlcNAc(b1-3)Gal(b1-4)Glc
# Outline: (§1)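 The binding signal is a Z-score computed within each array and averaged over linkers. Arrays of the same protein sequence at different concentrations or buffers were also averaged together. Data originate from 3228 arrays in the Consortium for Functional Glycomics database, kept only where the protein sequence was available.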
# [2] = target: GlcNAc(b1-2)Man(a1-3)[GlcNAc(b1-2)Man(a1-6)]Man(b1-4)GlcNAc(b1-4)[Fuc(a1-6)]GlcNAc
# Outline: as §1
# [3] = target: GlcNAc(b1-2)[GlcNAc(b1-6)]Man(a1-6)[GlcNAc(b1-2)Man(a1-3)]Man(b1-4)GlcNAc(b1-4)[Fuc(a1-6)]GlcNAc
# Outline: as §1
# [4] = target: GlcNAc(b1-3)Gal(b1-4)GlcNAc(b1-2)Man(a1-3)[GlcNAc(b1-3)Gal(b1-4)GlcNAc(b1-2)Man(a1-6)]Man(b1-4)GlcNAc(b1-4)[Fuc(a1-6)]GlcNAc
# Outline: as §1
# [5] = target: GlcNAc(b1-3)Gal(b1-4)GlcNAc(b1-3)Gal(b1-4)GlcNAc
# Outline: as §1
# [6] = target: GlcNAc(b1-3)Gal(b1-4)GlcNAc(b1-3)Gal(b1-4)GlcNAc(b1-3)Gal(b1-4)GlcNAc(b1-3)Gal(b1-4)GlcNAc(b1-2)Man(a1-3)[GlcNAc(b1-3)Gal(b1-4)GlcNAc(b1-3)Gal(b1-4)GlcNAc(b1-3)Gal(b1-4)GlcNAc(b1-3)Gal(b1-4)GlcNAc(b1-2)Man(a1-6)]Man(b1-4)GlcNAc(b1-4)[Fuc(a1-6)]GlcNAc
# Outline: as §1
# [7] = target: GlcNAc(b1-3)GalNAc
# Outline: as §1
# [8] = target: GlcNAc(b1-4)GlcNAc(b1-4)GlcNAc
# Outline: as §1
# [9] = target: Kdn(a2-3)Gal(b1-4)[Fuc(a1-3)]GlcNAc
# Outline: as §1
# [10] = target: Man(a1-2)Man(a1-3)[Man(a1-2)Man(a1-6)]Man(a1-6)[Man(a1-2)Man(a1-2)Man(a1-3)]Man
# Outline: as §1
# [11] = target: Man(a1-2)Man(a1-3)[Man(a1-6)]Man(a1-6)[Man(a1-2)Man(a1-3)]Man(b1-4)GlcNAc(b1-4)GlcNAc
# Outline: as §1
# [12] = target: Man(a1-3)[Man(a1-6)]Man(b1-4)GlcNAc(b1-4)[Fuc(a1-6)]GlcNAc
# Outline: as §1
# [13] = target: Neu5Ac(a2-3)Gal(b1-4)GlcNAc(b1-2)Man(a1-3)[GlcNAc(b1-4)][Neu5Ac(a2-3)Gal(b1-4)GlcNAc(b1-2)Man(a1-6)]Man(b1-4)GlcNAc(b1-4)GlcNAc
# Outline: as §1
# [14] = target: Neu5Ac(a2-3)Gal(b1-4)GlcNAc(b1-3)Gal(b1-4)GlcNAc(b1-3)Gal(b1-4)GlcNAc
# Outline: as §1
# [15] = target: Neu5Ac(a2-3)Gal(b1-4)[Fuc(a1-3)]GlcNAc(b1-6)[Gal(b1-3)]GalNAc
# Outline: as §1
# [16] = target: Neu5Ac(a2-3)[GalNAc(b1-4)]Gal(b1-4)Glc
# Outline: as §1
# [17] = target: Neu5Ac(a2-3)[GalNAc(b1-4)]Gal(b1-4)GlcNAc(b1-3)GalNAc
# Outline: as §1
# [18] = target: Neu5Ac(a2-6)Gal(b1-3)GlcNAc(b1-3)[Gal(b1-4)GlcNAc(b1-6)]Gal(b1-4)Glc
# Outline: as §1
# [19] = target: Neu5Ac(a2-6)Gal(b1-4)GlcNAc
# Outline: as §1
# [20] = target: Neu5Ac(a2-6)Gal(b1-4)GlcNAc(b1-2)Man(a1-3)[Gal(b1-4)GlcNAc(b1-2)Man(a1-6)]Man(b1-4)GlcNAc(b1-4)GlcNAc
# Outline: as §1
# [21] = target: Neu5Ac(a2-6)Gal(b1-4)GlcNAc(b1-2)Man(a1-3)[Man(a1-6)]Man(b1-4)GlcNAc(b1-4)GlcNAc
# Outline: as §1
# [22] = target: Neu5Ac(a2-6)Gal(b1-4)GlcNAc(b1-2)Man(a1-3)[Neu5Ac(a2-6)Gal(b1-4)GlcNAc(b1-2)Man(a1-6)]Man(b1-4)GlcNAc(b1-4)[Fuc(a1-6)]GlcNAc
# Outline: as §1
# [23] = target: Neu5Ac(a2-6)Gal(b1-4)GlcNAc(b1-3)Gal(b1-4)GlcNAc(b1-3)GalNAc
# Outline: as §1
# [24] = target: Neu5Ac(a2-8)Neu5Ac(a2-3)Gal(b1-4)GlcNAc
# Outline: as §1
# [25] = target: Neu5Gc(a2-3)Gal(b1-3)[Fuc(a1-4)]GlcNAc
# Outline: as §1
# [26] = target: Neu5Gc(a2-3)Gal(b1-4)GlcNAc
# Outline: as §1
binder,measurement,setting,value
"LCA (Lens culinaris), P02870 (protein) MASLQTQMISFYLIFLSILLTTIFFFKVNSTETTSFSITKFSPDQKNLIFQGDGYTTKGKLTLTKAVKSTVGRALYSTPIHIWDRDTGNVANFVTSFTFVIDAPSSYNVADEFTFFIAPVDTKPQTGGGYLGVFNSKEYDKTSQTVAVEFDTFYNAAWDPSNKERHIGIDVNSIKSVNTKSWNLQNGERANVVIAFNAATNVLTVTLTYPNSLEEENVTSYTLNEVVPLKDVVPEWVRIGFSATTGAEFAAHEVHSWSFHSELGGTSSSKQAADA",glycan array binding signal (z-score),[1],-0.135
same,glycan array binding signal (z-score),[2],5.54
same,glycan array binding signal (z-score),[3],8.45
same,glycan array binding signal (z-score),[4],5.29
same,glycan array binding signal (z-score),[5],-0.199
same,glycan array binding signal (z-score),[6],3.94
same,glycan array binding signal (z-score),[7],-0.209
same,glycan array binding signal (z-score),[8],-0.184
same,glycan array binding signal (z-score),[9],-0.228
same,glycan array binding signal (z-score),[10],1.19
same,glycan array binding signal (z-score),[11],2.09
same,glycan array binding signal (z-score),[12],6.07
same,glycan array binding signal (z-score),[13],-0.262
same,glycan array binding signal (z-score),[14],-0.228
same,glycan array binding signal (z-score),[15],-0.145
same,glycan array binding signal (z-score),[16],-0.235
same,glycan array binding signal (z-score),[17],0.102
same,glycan array binding signal (z-score),[18],-0.232
same,glycan array binding signal (z-score),[19],-0.202
same,glycan array binding signal (z-score),[20],-0.188
same,glycan array binding signal (z-score),[21],-0.239
same,glycan array binding signal (z-score),[22],4.04
same,glycan array binding signal (z-score),[23],-0.224
same,glycan array binding signal (z-score),[24],-0.237
same,glycan array binding signal (z-score),[25],-0.207
same,glycan array binding signal (z-score),[26],-0.219
